Measurements from PubChem BioAssay (EPA / NIEHS).
Activity calls are given as the source filed them. The calls were made as follows: active = hit-call score of the fitted dose curve at least 0.9, where 1 is the maximum; inactive = score below 0.9.

Tested on: not listed separately
Assay: ATG_NFI_CIS: Attagene CIS-FACTORIAL HepG2 Assay for human Nuclear Factor I (NFI) (AID 2282989)
Conditions: HepG2 cis-regulatory reporter, NFI response element transcription; actives raise or lower the signal
Procedure, shortened: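 Transient MRTU transfection of HepG2 → 24 h chemical dosing → total RNA, oligo(dT) RT → PCR, 6-FAM primer extension, HpaI cut → capillary electrophoresis. Endpoint fitted bidirectionally relative to DMSO.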
In the case of `Nc1ccc(-c2ccc(N)c(N)c2)cc1N`, the outcome is reported as “inactive”. With `CCOP(O)OCC` the outcome was “inactive”. In the case of `C#CC1(O)CCCCC1`, the outcome is reported as “inactive”. For `O=c1[nH]c(Cl)c(Cl)cc1Cl`, the outcome was “inactive”. In the case of `CCC(C)c1cc(C(C)(C)C)cc(-n2nc3ccccc3n2)c1O` (stereo not drawn), the outcome is reported as “inactive”. In the case of `[CH3][Sn]([Cl])([Cl])[Cl]`, the outcome is reported as “inactive”. In the case of `Nc1c(Cl)c(Cl)c(Cl)c(Cl)c1Cl`, the outcome is reported as “inactive”. In the case of `COC(=O)c1ccccc1S(=O)(=O)NC(=O)Nc1nc(C)cc(C)n1`, the outcome is reported as “inactive”. With `Nc1ccccc1C(=O)OCCc1ccccc1` the outcome was “inactive”. In the case of `N#Cc1cccc(C#N)c1`, the outcome is reported as “inactive”. For `O=C(O)CCCc1ccc(N(CCCl)CCCl)cc1`, the outcome was “inactive”. For `Nc1cc(Cl)cc(Cl)c1`, the outcome was “inactive”. With `COc1ncc(F)c2nc(S(=O)(=O)Nc3c(F)cccc3F)nn12` the outcome was “inactive”. For `COC(C)(C)CCC[C@H](C)C/C=C/C(C)=C/C(=O)OC(C)C`, the outcome was “inactive”. For `[CH3][Sn]([CH3])([Cl])[Cl]`, the outcome was “inactive”. In the case of `BrCBr`, the outcome is reported as “inactive”. With `CCc1cccc(C)c1N(C(=O)CCl)[C@@H](C)COC` the outcome was “inactive”. With `O=P1(NCCCl)OCCCN1CCCl` (stereo not drawn) the outcome was “inactive”. In the case of `CC(Cc1ccc(C(C)(C)C)cc1)CN1C[C@@H](C)O[C@@H](C)C1` (stereo partly drawn), the outcome is reported as “inactive”. With `O=C(O)c1cc[c]([Hg][Cl])cc1` the AC50 was 11.1 µM (active). For `C[N+](C)(C)CC(=O)O`, the outcome was “inactive”. In the case of `O=S(=O)(c1ccccc1)c1ccccc1`, the outcome is reported as “inactive”. In the case of `Clc1ccc(-c2ccccc2)cc1`, the AC50 is reported as 152 µM (active). For `CN(C)C(=O)C(c1ccccc1)c1ccccc1`, the outcome was “inactive”. For `C=CCc1ccc(OC(=O)Cc2ccccc2)c(OC)c1`, the outcome was “inactive”. In the case of `O=P(O)(Oc1ccccc1)Oc1ccccc1`, the outcome is reported as “inactive”. In the case of `CC1CCCC1.[C-]#[O+].[C-]#[O+].[C-]#[O+].[Mn]`, the outcome is reported as “inactive”. In the case of `O=C(O)COc1ccccc1`, the outcome is reported as “inactive”. With `[Cl][Sb]([Cl])[Cl]` the outcome was “inactive”. In the case of `CCC(=O)c1ccc(Cl)cc1`, the outcome is reported as “inactive”. With `Cc1ccc(N(SC(F)(Cl)Cl)S(=O)(=O)N(C)C)cc1` the AC50 was 17.3 µM (active). For `CC1(C)CC(=O)CC(C)(C)N1[O]`, the outcome was “inactive”. For `SCc1ccco1`, the outcome was “inactive”. For `O=CNC(N1CCN(C(NC=O)C(Cl)(Cl)Cl)CC1)C(Cl)(Cl)Cl` (stereo not drawn), the outcome was “inactive”. With `Oc1cc(Cl)ccc1Cl` the outcome was “inactive”. With `O=[N+]([O-])c1cc(C(F)(F)F)c(Cl)c([N+](=O)[O-])c1Cl` the AC50 was 6.17 µM (active). In the case of `C[C@]12CCC(=O)C(O)=C1CC[C@@H]1[C@@H]2CC[C@]2(C)C(=O)CC[C@@H]12`, the outcome is reported as “inactive”. With `CSc1nc(N=[N+]=[N-])nc(NC(C)C)n1` the outcome was “inactive”. With `O=[N+]([O-])O.O=[N+]([O-])O.[Cd]` the AC50 was 2.18 µM (active).

Biological target: Myc proto-oncogene protein (Homo sapiens) (UniProt P01106)
Sequence (P01106 whole entry, looked up): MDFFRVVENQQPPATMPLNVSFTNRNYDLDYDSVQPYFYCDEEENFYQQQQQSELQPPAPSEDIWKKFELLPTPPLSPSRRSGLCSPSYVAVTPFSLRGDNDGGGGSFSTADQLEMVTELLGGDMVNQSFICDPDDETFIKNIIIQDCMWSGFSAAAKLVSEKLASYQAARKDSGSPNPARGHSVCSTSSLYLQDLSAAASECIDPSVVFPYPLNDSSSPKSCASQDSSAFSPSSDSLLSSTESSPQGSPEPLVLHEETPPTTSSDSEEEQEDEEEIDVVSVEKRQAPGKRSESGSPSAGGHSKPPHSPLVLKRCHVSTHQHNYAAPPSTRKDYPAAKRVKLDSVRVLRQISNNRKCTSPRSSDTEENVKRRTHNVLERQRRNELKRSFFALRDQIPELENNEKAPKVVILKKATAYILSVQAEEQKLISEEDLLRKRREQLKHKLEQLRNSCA
Assay: ATG_Myc_CIS: Attagene CIS-FACTORIAL HepG2 Assay for human Myelocytomatosis (Myc) Proto-Oncogene Transcription Factor (AID 2282990)
Conditions: HepG2, Attagene cis-reporter transcription factor activity; actives raise or lower the signal
Procedure, shortened: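 DMSO-normalised, bidirectionally fitted reporter mRNA signal. HepG2 cells transfected with cis reporter constructs, treated 24 h; transcripts detected by RT-PCR, 6-FAM primer extension and CE.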
With `Nc1ccc(-c2ccc(N)c(N)c2)cc1N` the outcome was “inactive”. In the case of `CCOP(O)OCC`, the outcome is reported as “inactive”. In the case of `C#CC1(O)CCCCC1`, the outcome is reported as “inactive”. In the case of `O=c1[nH]c(Cl)c(Cl)cc1Cl`, the outcome is reported as “inactive”. For `CCC(C)c1cc(C(C)(C)C)cc(-n2nc3ccccc3n2)c1O` (stereo not drawn), the outcome was “inactive”. For `[CH3][Sn]([Cl])([Cl])[Cl]`, the outcome was “inactive”. With `Nc1c(Cl)c(Cl)c(Cl)c(Cl)c1Cl` the outcome was “inactive”. With `COC(=O)c1ccccc1S(=O)(=O)NC(=O)Nc1nc(C)cc(C)n1` the outcome was “inactive”. For `Nc1ccccc1C(=O)OCCc1ccccc1`, the outcome was “inactive”. With `N#Cc1cccc(C#N)c1` the outcome was “inactive”. For `O=C(O)CCCc1ccc(N(CCCl)CCCl)cc1`, the outcome was “inactive”. In the case of `Nc1cc(Cl)cc(Cl)c1`, the outcome is reported as “inactive”. In the case of `COc1ncc(F)c2nc(S(=O)(=O)Nc3c(F)cccc3F)nn12`, the outcome is reported as “inactive”. In the case of `COC(C)(C)CCC[C@H](C)C/C=C/C(C)=C/C(=O)OC(C)C`, the outcome is reported as “inactive”. With `[CH3][Sn]([CH3])([Cl])[Cl]` the outcome was “inactive”. With `BrCBr` the outcome was “inactive”. In the case of `CCc1cccc(C)c1N(C(=O)CCl)[C@@H](C)COC`, the outcome is reported as “inactive”. With `O=P1(NCCCl)OCCCN1CCCl` (stereo not drawn) the outcome was “inactive”. In the case of `CC(Cc1ccc(C(C)(C)C)cc1)CN1C[C@@H](C)O[C@@H](C)C1` (stereo partly drawn), the outcome is reported as “inactive”. For `O=C(O)c1cc[c]([Hg][Cl])cc1`, the outcome was “inactive”. With `C[N+](C)(C)CC(=O)O` the outcome was “inactive”. In the case of `O=S(=O)(c1ccccc1)c1ccccc1`, the outcome is reported as “inactive”. In the case of `Clc1ccc(-c2ccccc2)cc1`, the outcome is reported as “inactive”. In the case of `CN(C)C(=O)C(c1ccccc1)c1ccccc1`, the outcome is reported as “inactive”. In the case of `C=CCc1ccc(OC(=O)Cc2ccccc2)c(OC)c1`, the outcome is reported as “inactive”. In the case of `O=P(O)(Oc1ccccc1)Oc1ccccc1`, the outcome is reported as “inactive”. For `CC1CCCC1.[C-]#[O+].[C-]#[O+].[C-]#[O+].[Mn]`, the outcome was “inactive”. In the case of `O=C(O)COc1ccccc1`, the outcome is reported as “inactive”. For `[Cl][Sb]([Cl])[Cl]`, the AC50 was 175 µM (active). In the case of `CCC(=O)c1ccc(Cl)cc1`, the outcome is reported as “inactive”. In the case of `Cc1ccc(N(SC(F)(Cl)Cl)S(=O)(=O)N(C)C)cc1`, the AC50 is reported as 20.3 µM (active). For `CC1(C)CC(=O)CC(C)(C)N1[O]`, the outcome was “inactive”. For `SCc1ccco1`, the outcome was “inactive”. For `O=CNC(N1CCN(C(NC=O)C(Cl)(Cl)Cl)CC1)C(Cl)(Cl)Cl` (stereo not drawn), the outcome was “inactive”. In the case of `Oc1cc(Cl)ccc1Cl`, the outcome is reported as “inactive”. With `O=[N+]([O-])c1cc(C(F)(F)F)c(Cl)c([N+](=O)[O-])c1Cl` the outcome was “inactive”. With `C[C@]12CCC(=O)C(O)=C1CC[C@@H]1[C@@H]2CC[C@]2(C)C(=O)CC[C@@H]12` the outcome was “inactive”. For `CSc1nc(N=[N+]=[N-])nc(NC(C)C)n1`, the outcome was “inactive”. In the case of `O=[N+]([O-])O.O=[N+]([O-])O.[Cd]`, the AC50 is reported as 0.962 µM (active).
